# Laboratory results published in PubChem BioAssay (Tox21).
# Several values for one entry are separate records, joined by “and”; a condition that tells them apart may be missing. Equal entries are not always repeated. Results filed as inconclusive are left out. Where a call stands in place of a potency, no number is given. A structure can be active in one record and inactive in another. Activity calls are given as the source filed them. Unless noted, the call rests on the fitted dose curve; in most records, active means well fitted curve in the direction sought with a large enough effect in the repeat runs; inconclusive means weak or mixed curves; inactive means no such curve, though single readings can be large; an effect the other way counts as inactive or inconclusive.
# Experiments:
# [1] = qHTS assay to identify small molecule antagonists of the estrogen related receptor (ERR) signaling pathway from Tox21 library - cell viability counter screen (AID 1224834); further: nearly all actives have a fitted effect of over 30% in size
# How it was run: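 Fluorescence from CellTiter-Fluor gives the viability read-out, taken 30 min after reagent addition. Before that, ERR cells seeded 6 h earlier were incubated with compounds for 17.5 h at 37 C.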
# [2] = target: Luciferin 4-monooxygenase (Photinus pyralis) (UniProt P08659); experiment: qHTS assay to identify small molecule inhibitors of firefly luciferase (AID 1224835); further: nearly all actives have a fitted effect of over 25% in size
# Sequence of Luciferin 4-monooxygenase (Photinus pyralis) (P08659 whole entry, looked up): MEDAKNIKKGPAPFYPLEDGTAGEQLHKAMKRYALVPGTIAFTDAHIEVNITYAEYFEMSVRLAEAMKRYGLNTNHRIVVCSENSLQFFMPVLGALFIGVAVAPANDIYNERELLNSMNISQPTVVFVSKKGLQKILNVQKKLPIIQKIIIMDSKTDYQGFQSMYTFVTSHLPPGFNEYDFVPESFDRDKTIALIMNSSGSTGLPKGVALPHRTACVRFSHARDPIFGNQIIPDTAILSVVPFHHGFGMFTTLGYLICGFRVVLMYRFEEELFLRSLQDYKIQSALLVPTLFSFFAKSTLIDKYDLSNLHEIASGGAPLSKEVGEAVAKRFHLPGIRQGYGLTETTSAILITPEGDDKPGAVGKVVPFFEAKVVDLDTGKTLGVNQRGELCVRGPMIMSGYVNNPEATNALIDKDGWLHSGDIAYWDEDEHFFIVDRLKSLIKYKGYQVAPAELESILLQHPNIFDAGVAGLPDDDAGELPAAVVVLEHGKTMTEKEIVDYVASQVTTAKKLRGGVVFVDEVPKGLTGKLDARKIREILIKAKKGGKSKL
# How it was run: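 Inhibition of purified Photinus luciferase is measured by luminescence. Substrate levels (D-luciferin, ATP) sit at their KM values. Each compound is tested in a concentration series.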
# [3] = qHTS assay to identify small molecule agonists of the constitutive androstane receptor (CAR) signaling pathway - cell viability counter screen (AID 1224836); further: nearly all actives have a fitted effect of over 45% in size
# How it was run: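 HepG2-CYP2B6-hCAR, 2500 cells/well, 4 h pre-incubation; cpd 15 conc + PK11195 0.75 uM final; 23 h, 37 C/5% CO2; CellTiter-Fluor, fluorescence.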
# [4] = qHTS assay to identify small molecule antagonists of the constitutive androstane receptor (CAR) signaling pathway - cell viability counter screen (AID 1224837); further: nearly all actives have a fitted effect of over 45% in size
# How it was run: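 HepG2-CYP2B6-hCAR cells, 2500/well, 4 hr pre-incubation; compound titration, 15 conc.; CITCO 50 nM final; 23 hr, 37 C/5% CO2; CellTiter-Fluor, fluorescence intensity.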
# [5] = target: Nuclear receptor subfamily 1 group I member 3 (Homo sapiens) (UniProt Q14994); experiment: qHTS assay to identify small molecule antagonists of the constitutive androstane receptor (CAR) signaling pathway (AID 1224838);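 further: HepG2 cells stably expressing hCAR with CYP2B6 luciferase reporter stimulated by CITCO; nearly all actives have a fitted effect of over 40% in size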
# Sequence of Nuclear receptor subfamily 1 group I member 3 (Homo sapiens) (Q14994 whole entry, looked up): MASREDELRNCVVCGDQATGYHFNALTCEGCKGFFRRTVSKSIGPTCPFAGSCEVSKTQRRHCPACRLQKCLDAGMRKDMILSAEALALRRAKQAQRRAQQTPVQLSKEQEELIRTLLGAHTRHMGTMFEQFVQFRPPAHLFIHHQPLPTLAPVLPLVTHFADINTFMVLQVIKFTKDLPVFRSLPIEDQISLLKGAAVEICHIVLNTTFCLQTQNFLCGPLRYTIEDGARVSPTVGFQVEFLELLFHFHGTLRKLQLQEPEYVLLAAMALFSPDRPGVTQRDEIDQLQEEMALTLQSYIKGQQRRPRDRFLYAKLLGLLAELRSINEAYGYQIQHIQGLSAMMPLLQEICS
# How it was run: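 HepG2-CYP2B6-hCAR cells; 4 h pre-incubation; cpd (15 conc) + CITCO 50 nM final; 24 h, 37 C/5% CO2; ONE-Glo, luminescence.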
# [6] = target: Nuclear receptor subfamily 1 group I member 3 (Homo sapiens) (UniProt Q14994); experiment: qHTS assay to identify small molecule agonists of the constitutive androstane receptor (CAR) signaling pathway (AID 1224839); further: nearly all actives have a fitted effect of over 15% in size; further: potency means the concentration at half of the fitted maximal effect;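 on activation: HepG2 cells stably carrying human CAR and a CYP2B6 luciferase reporter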
# How it was run: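 HepG2-CYP2B6-hCAR cells, 2500/well, 4 h pre-incubation; compounds 15 conc.; PK11195 0.75 uM final; 24 h, 37 C/5% CO2; ONE-Glo luciferase read.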
# [7] = qHTS assay to identify small molecule antagonists of the estrogen related receptor signaling pathway with the pleiotropic PPARgamma coactivator (PGC) from Tox21 10K library - cell viability counter screen (AID 1224840; active means well fitted cell-killing curve with a large enough effect in the repeat runs, not every such curve was filed as active; further: nearly all actives have a fitted effect of over 40% in size)
# How it was run: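 PGC/ERR cells, 2,000/well; 6 h pre-incubation 37 C/5% CO2; cpd in DMSO via pin tool; 17.5 h 37 C; CellTiter-Fluor, 30 min; fluorescence.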
# [8] = target: Thyrotropin receptor (Homo sapiens) (UniProt P16473); experiment: qHTS assay to identify small molecule agonists of the thyroid stimulating hormone receptor (TSHR) signaling pathway (AID 1224843; calls by dose curve; further: nearly all actives have a fitted effect of over 45% in size)
# Sequence of Thyrotropin receptor (Homo sapiens) (P16473 whole entry, looked up): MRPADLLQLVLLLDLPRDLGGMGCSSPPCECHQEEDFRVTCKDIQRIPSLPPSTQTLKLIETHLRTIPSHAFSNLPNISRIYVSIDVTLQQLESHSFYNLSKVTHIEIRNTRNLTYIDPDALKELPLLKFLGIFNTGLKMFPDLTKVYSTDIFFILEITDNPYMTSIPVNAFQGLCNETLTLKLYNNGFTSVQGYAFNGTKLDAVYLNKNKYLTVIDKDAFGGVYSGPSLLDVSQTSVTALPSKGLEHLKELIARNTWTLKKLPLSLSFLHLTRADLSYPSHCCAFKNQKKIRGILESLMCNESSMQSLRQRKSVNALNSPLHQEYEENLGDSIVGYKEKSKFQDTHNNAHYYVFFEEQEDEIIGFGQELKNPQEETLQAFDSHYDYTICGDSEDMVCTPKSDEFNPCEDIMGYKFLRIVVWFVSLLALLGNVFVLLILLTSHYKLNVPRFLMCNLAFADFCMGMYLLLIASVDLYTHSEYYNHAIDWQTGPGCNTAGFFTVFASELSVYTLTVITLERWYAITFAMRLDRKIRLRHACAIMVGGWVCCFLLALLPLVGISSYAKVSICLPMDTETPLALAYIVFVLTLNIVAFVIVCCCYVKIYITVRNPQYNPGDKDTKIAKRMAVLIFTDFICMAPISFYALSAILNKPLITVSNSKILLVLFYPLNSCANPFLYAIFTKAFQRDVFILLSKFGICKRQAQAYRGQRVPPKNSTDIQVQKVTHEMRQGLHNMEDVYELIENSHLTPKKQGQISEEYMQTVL
# How it was run: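 HEK293 cells stably bearing the thyrotropin receptor were plated at 800 cells/well and challenged with compound (30 min, RT). Accumulated cAMP was quantified via cAMP-d2 competing for cryptate-tagged antibody.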
# [9] = qHTS assay to identify small molecule agonists of the hypoxia (HIF-1) signaling pathway - cell viability counter screen (AID 1224844; calls by dose curve; further: nearly all actives have a fitted effect of over 50% in size)
# How it was run: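 ME-180 HRE-bla cells, 2,000/well, 0.5% dialyzed FBS; 5 hr settle, 17 hr compound at 37C/5% CO2; CCF4-AM reporter read first, then CellTiter-Glo luminescence after 30 min RT.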
# [10] = qHTS assay to identify small molecule agonists of H2AX (AID 1224845; active means well fitted activation curve with a large enough effect in the signal ratio in the repeat runs, not every such curve was filed as active; the % refers to the signal ratio)
# How it was run: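 Phospho-H2AX Ser139 measured by HTRF (ex 320 nm; em 665 and 620 nm) after 24 hr antibody incubation. Compounds, 15 concentrations, 0.76% DMSO, were applied to CHO-K1 cells for 3hr at 37C before lysis.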
# [11] = qHTS assay to identify small molecule agonists of the hypoxia (HIF-1) signaling pathway (AID 1224846; active means well fitted activation curve with a large enough effect in the signal ratio in the repeat runs, not every such curve was filed as active; the % refers to the signal ratio)
# How it was run: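 Cell line: CellSensor HRE-bla ME-180; 2,000 cells/well; 0.5% dialyzed FBS; 5 h preincubation; DMSO compound pin transfer; 17 h, 37C, 5% CO2; CCF4-AM added; bla FRET signal scored for activation.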
# [12] = qHTS assay to identify small molecule agonists of H2AX - cell viability counter screen (AID 1224847; calls by dose curve;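 further: wild-type CHO-K1 cells; top concentration of the series differs between compounds; nearly all actives have a fitted effect of over 30% in size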)
# How it was run: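 Cells plated first: CHO-K1, 1000 per well in 10% FBS medium, incubated overnight at 37C. Then 15-point compound titration added (final DMSO 0.76%) for 3 hr. Finally CellTiter-Glo added and luminescence read.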
# [13] = qHTS RealTime-Glo MT Cell Viability Assay in HepG2 cells - 24 hour (AID 1224867); further: nearly all actives have a fitted effect of over 50% in size
# How it was run: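 HepG2 cells were seeded at 600 cells/well together with NanoLuc luciferase and a cell-permeant prosubstrate, preincubated 5 h at 37 C/5% CO2, then pin-dosed with compounds in DMSO. Nonlytic luminescence from viable cells was read at each time point.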
# [14] = qHTS RealTime-Glo MT Cell Viability Assay in HEK293 cells - 32 hour (AID 1224868); further: top concentration of the series differs between compounds; nearly all actives have a fitted effect of over 50% in size
# How it was run: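 HEK293 cells were seeded at 600 cells/well together with NanoLuc luciferase and cell-permeant prosubstrate, preincubated 5 h at 37 C/5% CO2, then given compound in DMSO by pintool. Luminescence from viable-cell prosubstrate reduction was read repeatedly over 40 h.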
# [15] = A CellTox Green Cytotoxicity Assay to monitor cytotoxicity in HEK293 cells - 0 hour (AID 1224869); further: nearly all actives have a fitted effect of over 50% in size; further: potency means the concentration at half of the fitted maximal effect
# How it was run: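 Nonlytic real-time cytotoxicity: HEK293 + CellTox Green reagent plated, 5 h preincubation, pintool compound addition (23 nL in DMSO), 37 C for 40 h, fluorescence measured at successive time points.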
# [16] = qHTS assay to identify small molecule antagonists of the estrogen related receptor signaling pathway with the pleiotropic PPARgamma coactivator (PGC) from Tox21 10K library (AID 1224841; call rule not given here)
# How it was run: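 PGC/ERR cell line, 2,000 cells/well; 6 h pre-incubation 37 C/5% CO2; compounds (DMSO) pinned in; 18 h, 37 C; One-Glo, 30 min RT; luminescence.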
# [17] = qHTS assay to identify small molecule agonists of the estrogen related receptor signaling pathway with the pleiotropic PPARgamma coactivator (PGC) from Tox21 10K library (AID 1224842); further: nearly all actives have a fitted effect of over 15% in size
# How it was run: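 Luminescence from One-Glo (30 min, room temperature) measured after PGC/ERR cells had 18 h at 37 C with pinned compound (23 nL in DMSO). Cells had been seeded at 2,000 per well and pre-incubated 6 h.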
# [18] = qHTS assay to identify small molecule antagonists of the estrogen related receptor (ERR) signaling pathway from Tox21 library (AID 1224848); further: nearly all actives have a fitted effect of over 50% in size
# How it was run: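 Reading was by luminescence 30 min after ONE-Glo addition. Before that, ERR cells at 2,000 per well had rested 6 h at 37 C/5% CO2 and then received pin-tooled compounds in DMSO for 18 h at 37 C.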
# [19] = qHTS assay to identify small molecule agonists of the estrogen related receptor (ERR) signaling pathway from Tox21 library (AID 1224849; calls by dose curve; further: nearly all actives have a fitted effect of over 15% in size); details: ERR reporter cell line, ONE-Glo luciferase, 18 h
# How it was run: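 ERR cells, 6 h pre-incubation 37 C/5% CO2; cpd in DMSO pinned; 18 h 37 C; ONE-Glo added, 30 min RT; luminescence read. Agonist mode, qHTS.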
# [20] = qHTS RealTime-Glo MT Cell Viability Assay in HepG2 cells - 40 hour (AID 1224870); further: nearly all actives have a fitted effect of over 50% in size
# How it was run: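 Real-time viability: cells seeded at 600 per well together with NanoLuc and cell-permeant prosubstrate, compounds added after 5 h incubation. Luminescence tracked at 0, 8, 16, 24, 32 and 40 h of exposure.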
smiles,measurement,setting,value
C=CC(=O)NC(C)(C)CS(=O)(=O)O,Potency,[1],inactive
same,Potency,[2],inactive
same,Potency,[3],inactive
same,Potency,[4],inactive
same,Potency,[5],inactive
same,Potency,[6],inactive
same,Potency,[7],inactive
same,Potency,[8],inactive
same,Potency,[9],inactive
same,Potency,[10],inactive
same,outcome,[11],inactive
same,Potency,[12],inactive
same,outcome,[13],inactive
same,Potency,[14],inactive
same,Potency,[15],inactive and 43.6 µM (active)
O=C(O)CN(CC(=O)O)CC(=O)O,Potency,[1],inactive
same,Potency,[2],inactive
same,Potency,[3],inactive
same,Potency,[4],inactive
same,Potency,[5],inactive
same,Potency,[6],inactive
same,Potency,[7],inactive
same,Potency,[16],inactive
same,Potency,[17],inactive
same,Potency,[9],inactive
same,outcome,[11],inactive
same,Potency,[12],inactive
same,Potency,[18],inactive
same,"activity change, positive = activation",[19]; at 92.4 µM (top of the series),0.123% (inactive) and 2.89% (inactive)
same,outcome,[13],inactive
same,Potency,[14],inactive
same,Potency,[15],inactive
same,outcome,[20],inactive
Cc1cccc(C)c1O,Potency,[1],inactive
same,Potency,[2],inactive
same,Potency,[3],inactive
same,Potency,[4],inactive
same,Potency,[5],inactive
same,Potency,[6],inactive
same,Potency,[7],inactive
same,Potency,[16],inactive
same,Potency,[17],inactive
same,Potency,[9],inactive
same,outcome,[11],inactive
same,Potency,[12],inactive
same,Potency,[18],inactive
same,"activity change, positive = activation",[19]; at 92.4 µM (top of the series),7.32% (inactive) and 4.77% (inactive)
same,outcome,[13],inactive
same,Potency,[14],inactive
same,Potency,[15],inactive
CCCCOCCOCCSC#N,Potency,[1],inactive
same,Potency,[2],inactive
same,Potency,[3],inactive
same,Potency,[4],inactive
same,Potency,[5],inactive
same,Potency,[6],inactive
same,Potency,[7],inactive
same,Potency,[8],inactive
same,Potency,[9],inactive
same,Potency,[10],inactive
same,outcome,[11],inactive
same,Potency,[12],inactive
same,outcome,[13],inactive
same,Potency,[14],inactive
same,Potency,[15],inactive
O=C1OC(c2ccc(O)cc2)(c2ccc(O)cc2)c2ccccc21,Potency,[1],inactive
same,Potency,[2],inactive
same,Potency,[3],inactive
same,Potency,[4],inactive
same,Potency,[5],inactive
same,Potency,[6],60.7 µM (active) and 8.63 µM (active) and 4.73 µM (active)
same,Potency,[7],inactive
same,Potency,[8],inactive
same,Potency,[9],inactive
same,Potency,[10],inactive
same,Potency,[12],inactive
same,outcome,[13],inactive
same,Potency,[14],inactive
same,Potency,[15],inactive
same,outcome,[20],inactive
O=C1CCCCCN1,Potency,[1],inactive
same,Potency,[2],inactive
same,Potency,[3],inactive
same,Potency,[4],inactive
same,Potency,[5],inactive
same,Potency,[6],inactive
same,Potency,[7],inactive
same,Potency,[16],inactive
same,Potency,[17],inactive
same,Potency,[8],inactive
same,Potency,[9],inactive
same,outcome,[11],inactive
same,Potency,[12],inactive
same,Potency,[18],inactive
same,"activity change, positive = activation",[19]; at 92.4 µM (top of the series),0.0496% (inactive) and -0.16% (inactive)
same,outcome,[13],inactive
same,Potency,[14],inactive
same,Potency,[15],inactive
same,outcome,[20],inactive
OCCCc1ccccc1,Potency,[1],inactive
same,Potency,[2],inactive
same,Potency,[3],inactive
same,Potency,[4],inactive
same,Potency,[5],inactive
same,Potency,[6],inactive
same,Potency,[7],inactive
same,Potency,[16],inactive
same,Potency,[17],inactive
same,Potency,[8],inactive
same,Potency,[9],inactive
same,Potency,[10],inactive
same,outcome,[11],inactive
same,Potency,[12],inactive
same,Potency,[18],inactive
same,"activity change, positive = activation",[19]; at 42.5 µM (top of the series),-1.08% (inactive)
same,"activity change, positive = activation",[19]; at 92.4 µM (top of the series),4.65% (inactive)
same,outcome,[13],inactive
same,Potency,[14],inactive
same,Potency,[15],inactive
